NPC1 promoter act – activators of NPC1 promoter; Potency, µM (highest dose often 9.22 µM), for inactives: at the highest dose activation, actives largely listed as activators; Huh7 NPC1 promoter luciferase reporter, 24 h; 320,000 tested, 2.4% active; note: % of control where 0% means no effect; nearly all actives have a fitted effect of over 60% in size
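Huh7 reporter cells (NPC1 promoter driving luciferase) are dosed with compound for 24 h at 37 °C, 5% CO2; luciferase detection reagent is then added and luminescence measured after 10 min at ambient temperature.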
SMN2 splice up – increases expression of the SMN2 splice variant; HEK293 SMN2-luciferase splicing reporter, luminescence, 30-36 h; Potency, µM (doses to about 46.1 µM), for the others: at the highest dose activity change, positive = activation, most hits filed as activators; 210,000 tested, 2.8% active; AID 1458; note: % of control where 0% means no effect; nearly all actives have a fitted effect of over 55% in size
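HEK293 cells carry an SMN2 […]–luciferase reporter in which exon 7 inclusion puts luciferase in frame. Cells were plated 10-12 h before compound addition, then incubated 30-36 h at 37C. ONE-Glo luminescence was read; sodium butyrate at 4.5 mM final served as control.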
Rab9 prom act – activates the Rab9 promoter; Potency, µM (top dose mostly 9.22 µM), for inactives: at the top dose activation, negative = inhibition, actives largely listed as activators; Huh7 Rab9 promoter-luciferase reporter, luminescence, 24 h; 320,000 tested, 2.8% active; note: % of control where 0% means no effect; nearly all actives have a fitted effect of over 60% in size
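Steps: seed 1500 Huh7 Rab9-luc cells per well, rest 2 h at 37 °C; add compound in DMSO; incubate 24 h; add luciferase reagent, 10 min ambient; read luminescence.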
ELG1 genotox – inducers of genotoxicity in HEK293T ELG1-luciferase cells; HEK293T ELG1-luciferase reporter, luminescence, 16 h; Potency, µM (titrated, usually from 46 µM), for inactives: at the highest dose activity change, positive = activation, hits mostly activators; 330,000 tested, 1.3% active; AID 504466; note: % of control where 0% means no effect; nearly all actives have a fitted effect of over 60% in size
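16 hr compound incubation (37 °C, 5% CO2) of HEK293T cells carrying luciferase-tagged ELG1; luciferase then measured by ONE-Glo luminescence after 30 min at RT.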
FLuc counter – inhibits or activates purified firefly luciferase, miR-21 counter-screen; P08659; purified FLuc, Km substrates, luminescence inhibition; Potency, µM (doses to about 57.5 µM), without a hit: at the top dose activity change, negative = inhibition, hits mostly inhibitors; 360,000 tested, 6.9% active; AID 588342;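 note: plate controls were vehicle for no effect and reference inhibitor for full effect; nearly all actives have a fitted effect of over 55% in size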
Target sequence (P08659 whole entry, looked up): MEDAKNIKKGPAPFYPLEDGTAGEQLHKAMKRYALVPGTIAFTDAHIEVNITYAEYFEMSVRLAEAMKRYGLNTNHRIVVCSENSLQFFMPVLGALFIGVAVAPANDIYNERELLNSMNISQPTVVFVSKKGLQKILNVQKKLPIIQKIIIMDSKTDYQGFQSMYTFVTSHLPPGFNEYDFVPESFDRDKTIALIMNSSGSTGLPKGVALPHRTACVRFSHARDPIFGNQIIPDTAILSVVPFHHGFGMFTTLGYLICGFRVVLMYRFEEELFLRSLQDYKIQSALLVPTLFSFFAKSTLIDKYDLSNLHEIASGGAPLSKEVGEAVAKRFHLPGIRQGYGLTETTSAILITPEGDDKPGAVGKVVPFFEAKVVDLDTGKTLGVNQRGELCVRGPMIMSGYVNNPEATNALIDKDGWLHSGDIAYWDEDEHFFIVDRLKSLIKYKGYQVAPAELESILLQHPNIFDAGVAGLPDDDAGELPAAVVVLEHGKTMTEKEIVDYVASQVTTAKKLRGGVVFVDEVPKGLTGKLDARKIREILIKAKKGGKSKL
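Purified P. pyralis luciferase (10nM final) with 10uM D-luciferin and 10uM ATP (Km levels) in 50mM Tris acetate pH 7.5, 10mM Mg acetate, 0.01% Tween-20, 0.05% BSA; qHTS 6-point titration, ~60 µM downward; luminescence read.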
Luc counter – counter-screen: inhibitors of Kinase-Glo firefly luciferase. Kinase-Glo luciferase, ATP luminescence, 8 min. Potency, µM (titrated, usually from 38.3 µM), for inactives: top-dose activity change, negative = inhibition, hits mostly inhibitors. 200,000 tested, 0.28% active. AID 1379; note: % is set by controls: 0 for no effect and ±100 for the full control effect; nearly all actives have a fitted effect of over 60% in size
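Luminescence was the read-out, taken after 8-minute incubation at ambient temperature. Luciferase turned over luciferin with 10 uM ATP in imidazole pH 7.2 buffer containing KCl, MgCl2, Tween 20 and BSA.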
* = called active by the depositor; ? = inconclusive; . = no result given; [ ] = another dose, or the depositor's remark. Most compounds without a hit are left out; they make up all but 7.3% or so of the library. Calls come from the whole dose curve; as a rule, active = well fitted curve in the direction sought with a large enough effect; inconclusive = small, poorly fitted or top-dose-only effect, or another doubt; inactive = no such curve, though single readings can be large; an effect the other way counts as inactive or inconclusive. Potency is the fitted concentration of half-maximal effect.

SMILES	NPC1 promoter act	SMN2 splice up	Rab9 prom act	ELG1 genotox	FLuc counter	Luc counter
COc1ccc(CNC(=O)c2ccc(C(C)(C)C)cc2)cc1	3.2µM*	.	2.8µM*	?	3µM*	1%
CNC(=O)c1ccc(NC(=O)c2ccc3c(=O)n4c(nc3c2)CCC4)cc1	-2%	.	1%	0%	-10%	.
O=C(Nc1ccc2c(c1)OCO2)c1ccc(CN2CCOCC2)cc1	?	-5%	29%	18µM*	15µM*	0%
CC(C)Cc1ccc(/C=C/C(=O)N2CCCCC2)cc1	2.5µM*	11µM*	0.89µM*	14%	7.6µM*	-4%
CCn1c(SCc2ccccc2Cl)nc2ccccc21	27%	?	20%	14%	12µM*	0%
O=C(CSc1nc2c([nH]c3ccccc32)c(=O)n1-c1cccc(Cl)c1)c1ccccc1	.	.	.	.	-1%	.
Cc1nc2c(C(=O)N3CCN(C)CC3)cnn2c(C)c1Cc1ccc(Cl)cc1	1%	-7%	-1%	-1%	3%	1%
NC[C@@H](O)CSCc1ccc(Cl)cc1	.	-10%[9.22 µM]	.	.	.	-2%[7.66 µM]
O=C(CNc1ccc2c(c1)OCO2)N/N=C\c1ccccc1Cl	0%	1%	-5%	0%	?	-1%
CC(C)(C)c1ccc(C(=O)NNC(=O)CCC(=O)Nc2ccccc2)cc1	11%	.	6%	17%	3.4µM*	.
CN1CCN(c2ccc(C(=O)c3ccc(F)cc3)cc2)CC1	?	?	3.2µM*	13µM*	11µM*	-4%
COC(=O)C(C)NC(=O)N1CCN(c2nnc(C)c3c(C)n(-c4ccc(Cl)cc4)nc23)CC1 (stereo not drawn)	.	.	.	.	0%	.
Cc1ccc2oc(-c3cccc(NC(=O)C4CCCO4)c3)nc2c1 (stereo not drawn)	18%	13µM*	18%	21µM*	4.3µM*	-2%
COc1ccc(/C=C2\N=C(c3ccccc3)N(c3ccc(C(=O)O)cc3)C2=O)cc1OC	13%	.	12%	14%	5.4µM*	.
O=C(CCCc1ccccc1)NC1CC(=O)N(c2ccc(Cl)cc2)C1 (stereo not drawn)	.	.	.	.	-3%	.
COC(=O)C(C(C)=O)C1c2ccccc2C=C(C)N1C(=O)OC (stereo not drawn)	.	-3%[9.22 µM]	.	.	.	-7%[7.66 µM]
O=C(c1ccc(-c2ccccc2Cl)o1)N1CCCC(C(F)(F)F)C1 (stereo not drawn)	29%	.	?	?	13µM*	.
CCCCOc1cccc(C(=O)N(Cc2ccc(C)o2)c2ccccn2)c1	.	.	.	.	-14%	.
Fc1cccc(/C=N/Nc2nccnc2Cl)c1	?	.	?	?	21µM*	.
COCc1cc(C)nc2sc(C(=O)Nc3ccc(OC)cc3)c(N)c12	16%	.	?	?	?	.
COc1ccc(-c2cn3c(n2)sc2cc(C(=O)NC(C)C45CC6CC(CC(C6)C4)C5)ccc23)cc1 (stereo not drawn)	.	.	.	.	-3%	.
NC(=O)c1cc(Cc2ccccc2)sc1NC(=O)c1ccco1	3.5µM*	16µM*	4.5µM*	?	9.5µM*	-3%
Cc1ccc(NC(=O)CN2C=NS(=O)(=O)c3ccccc32)cc1	.	.	.	.	-1%	.
CN(C(=O)c1ccc(NC(=O)c2ccco2)cc1)c1ccccc1	?	.	?	?	17µM*	.
CCc1ccccc1NC(=O)C1CCN(C2=NS(=O)(=O)C(c3ccc(C)c(C)c3)=C2C)CC1	.	.	.	.	-6%	.
SMILES	NPC1 promoter act	SMN2 splice up	Rab9 prom act	ELG1 genotox	FLuc counter	Luc counter
CCOC(=O)c1c(C)[nH]c(C=Nc2ccccc2)c1O	?	?	?	3%	2%	-2%
Cc1ccc2nc(-c3c[nH]c4ccccc34)c(Nc3ccccc3)n2c1	.	11µM*	.	.	-11%	.
Cc1nc(C(C)NC(=O)CCc2nnc(CCCc3ccccc3)o2)c(C)s1 (stereo not drawn)	?	16µM*	2.8µM*	?	15µM*	-4%
COc1cc(OC)cc(C(=O)O/N=C(\N)c2ccccn2)c1	0.89µM*	.	0.63µM*	?	6.7µM*	.
C(=C\c1ccc2ccccc2n1)/c1ccccc1	2.8µM*	.	0.5µM*	?	0.076µM*	.
Cc1cc(C)c(NC(=O)Cn2c(=O)n(CCC(C)C)c(=O)c3cccnc32)c(C)c1	.	2%	.	.	-4%	.

Assay outcomes: PubChem, National Center for Advancing Translational Sciences (NCATS)
